Results on eight molecules are retold here after PubChem BioAssay (NCI).

Compounds without any hit were thinned out: in the full panel of roughly 83,000, 20% have a hit.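 Step 1: grow cells in 96-well plates. Step 2: add test compound at a single concentration. Step 3: incubate 48 h. Step 4: record percent growth.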 Unmarked numbers belong to inactive results. Calls of active or inactive are those of the source. Rule for the calls: active = growth percent below 10; inactive = the rest.

Test systems include NCI-H23 lung; NCI-H226 lung; NCI-H322M lung; HOP-62 NSCLC; NCI-H460 lung; HOP-92 NSCLC; NCI-H522 lung; A549/ATCC NSCLC; 786-0 renal; COLO 205 colon; DU-145 prostate; K-562 leukemia; MALME-3M melanoma; MDA-MB-231 breast; RXF 393 renal; SF-268 CNS; SF-539 CNS; UACC-257 melanoma; M14 melanoma; SF-295 CNS.
Holding throughout (experiment): NCI-60 one-dose screen, 48 h (100 = growth as untreated, 0 = no growth, -100 = all killed)
Holding throughout (conditions): 10 µM unless noted

With `CCC1CCc2nc3sc(C(=O)Nc4cccc(F)c4)c(N)c3cc2C1` (configuration not stated), the growth in the assay on NCI-H23 lung is 91.7%; in the assay on NCI-H226 lung, 85.2%; in the assay with NCI-H322M lung, 87.8%; in the assay on HOP-62 NSCLC, 74.1%; in the assay with NCI-H460 lung, 74.5%; in the assay with HOP-92 NSCLC it was 61.4%. The growth is 70.1% with NCI-H522 lung; 66.3% in the assay with A549/ATCC NSCLC; 83.1% in the assay on 786-0 renal; 67.8% in the assay on COLO 205 colon; 60% in the assay on DU-145 prostate; 28.6% in the assay with K-562 leukemia. In addition, the growth was 34.8% with MALME-3M melanoma; 78.3% in the assay on MDA-MB-231 breast; 65.8% in the assay on RXF 393 renal; 68.2% in the assay with SF-268 CNS; 58.8% in the assay on SF-539 CNS; 49.5% with UACC-257 melanoma. In addition, the growth in the assay with M14 melanoma is 47.5%.
`CN1CCN(Cc2ccc(NC(=O)c3cncc(C#Cc4ncc5cnccn45)c3)cc2C(F)(F)F)CC1`: the growth was 34.3% with NCI-H23 lung; -7.4% (active) in the assay with NCI-H226 lung; 60.4% in the assay on NCI-H322M lung; 33.7% in the assay on HOP-62 NSCLC; 52.6% with NCI-H460 lung; 11.2% in the assay with HOP-92 NSCLC. Further, the growth was 58.3% with NCI-H522 lung; 74.2% in the assay with A549/ATCC NSCLC; 71.5% in the assay with 786-0 renal; 17% in the assay on COLO 205 colon; 46.8% in the assay with DU-145 prostate; 8.73% (active) in the assay with K-562 leukemia. Further, the growth with MALME-3M melanoma is 14.7%; in the assay on MDA-MB-231 breast, 25.6%; in the assay with RXF 393 renal, 51.1%; with SF-268 CNS it was 56.4%; in the assay on SF-539 CNS, 37.8%; in the assay on UACC-257 melanoma, 55.3%. Also, the growth in the assay with M14 melanoma was 9.27% (active).
Consider `CC(CN1CCN(CCOCCO)CC1)CN1c2ccccc2Sc2ccc(Cl)cc21` (configuration not stated), for which the growth in the assay with NCI-H23 lung is 72.7%; in the assay with NCI-H226 lung, 83.5%; with NCI-H322M lung, 88.2%; in the assay with HOP-62 NSCLC, 107%; in the assay on NCI-H460 lung, 50.2%; in the assay with HOP-92 NSCLC, -3.33% (active). Moreover, the growth is 33.3% in the assay on NCI-H522 lung; 75.1% in the assay on A549/ATCC NSCLC; 65.5% with 786-0 renal; -79.9% (active) with COLO 205 colon; 70.3% in the assay with DU-145 prostate; 6.64% (active) in the assay with K-562 leukemia. The growth was 45.1% in the assay on MALME-3M melanoma; 29.9% with MDA-MB-231 breast; 56.8% in the assay with RXF 393 renal; 63.8% in the assay on SF-268 CNS; 79.2% with SF-539 CNS; -3.9% (active) in the assay with UACC-257 melanoma. In addition, in the assay with M14 melanoma, the growth is 5.98% (active).
For `Cn1nc(C(F)(F)F)cc1-c1c[nH]c(OCc2ccc(Cl)cc2)c(-c2ccc(Cl)c(C(F)(F)F)c2)c1=O`, the growth in the assay with NCI-H23 lung was 3.29% (active); with NCI-H226 lung, -17.3% (active); in the assay with NCI-H322M lung it was 8.32% (active); with HOP-62 NSCLC, -25% (active); in the assay on NCI-H460 lung, 2.53% (active); with HOP-92 NSCLC it was -22.6% (active). Moreover, the growth was -1.66% (active) in the assay with NCI-H522 lung; 13.4% in the assay with A549/ATCC NSCLC; 3.83% (active) in the assay on 786-0 renal; -31% (active) in the assay with COLO 205 colon; 15.7% with DU-145 prostate; 8.64% (active) in the assay with K-562 leukemia. Moreover, the growth was -24.2% (active) with MALME-3M melanoma; -29% (active) with MDA-MB-231 breast; -21.9% (active) in the assay with RXF 393 renal; 8.48% (active) in the assay with SF-268 CNS; -11.4% (active) with SF-539 CNS; 4.21% (active) in the assay on UACC-257 melanoma. In addition, in the assay with M14 melanoma, the growth was 1.49% (active).
As to `Cc1cc2nc3c(=O)[nH]c(=O)nc-3n(CC=O)c2cc1C`, the growth with NCI-H23 lung was 108%; in the assay with NCI-H226 lung it was 91%; in the assay with NCI-H322M lung it was 110%; in the assay on HOP-62 NSCLC, 106%; in the assay on NCI-H460 lung, 106%; in the assay with HOP-92 NSCLC, 293%. Also, the growth with NCI-H522 lung was 107%; in the assay with A549/ATCC NSCLC, 115%; in the assay on 786-0 renal it was 105%; in the assay with COLO 205 colon, 128%; in the assay on DU-145 prostate, 116%; with K-562 leukemia it was 96%. Besides, the growth in the assay on MALME-3M melanoma was 112%; in the assay on MDA-MB-231 breast, 106%; in the assay with SF-268 CNS, 99.5%; in the assay with SF-295 CNS, 92.2%; in the assay on SF-539 CNS it was 93.6%; in the assay with UACC-257 melanoma, 159%. For the same molecule, the growth with M14 melanoma is 109%.
Regarding `O=C1Nc2ccccc2/C1=C/c1c[nH]c2ccccc12`, the growth with NCI-H23 lung was 78.9%; with NCI-H226 lung, 83.4%; in the assay with NCI-H322M lung, 70.1%; with HOP-62 NSCLC, 66%; in the assay on NCI-H460 lung it was 88.7%; in the assay with HOP-92 NSCLC, 65.2%. Also, the growth was 88.7% with NCI-H522 lung; 77.3% in the assay on A549/ATCC NSCLC; 105% in the assay with 786-0 renal; 115% in the assay with COLO 205 colon; 98.1% with DU-145 prostate; 82.8% with K-562 leukemia. For the same molecule, the growth in the assay on MALME-3M melanoma is 88.1%; in the assay on MDA-MB-231 breast, 71.7%; in the assay with RXF 393 renal, 90.9%; in the assay on SF-268 CNS, 87.8%; with SF-539 CNS it was 80.6%; in the assay on UACC-257 melanoma, 89.2%. The growth in the assay with M14 melanoma was 91.8%.
Regarding `O=C(Nc1ccc(Cl)c(C(F)(F)F)c1)c1ccc(Nc2ccc(Cl)nn2)cc1`, the growth in the assay on NCI-H23 lung is 48.4%; in the assay on NCI-H226 lung, 84.2%; in the assay on NCI-H322M lung, 92.9%; with HOP-62 NSCLC it was 86.1%; with NCI-H460 lung it was 74%; in the assay on HOP-92 NSCLC, 82.8%. Further, the growth with NCI-H522 lung was 62%; in the assay with A549/ATCC NSCLC, 44.3%; in the assay on 786-0 renal it was 50.9%; in the assay with COLO 205 colon, 81.6%; in the assay on DU-145 prostate, 76.7%; in the assay with K-562 leukemia, 44.2%. The growth in the assay with MALME-3M melanoma was 106%; in the assay on MDA-MB-231 breast it was 59.3%; with RXF 393 renal, 47.8%; in the assay with SF-268 CNS, 80.7%; in the assay on SF-539 CNS it was 68.1%; in the assay on UACC-257 melanoma, 74.6%. Also, the growth in the assay with M14 melanoma was 57.4%.
Consider `CC(CN1CCN(C)CC1)CN1c2ccccc2Sc2ccc(C(F)(F)F)cc21` (configuration not stated), for which the growth in the assay with NCI-H23 lung is 74.3%; in the assay on NCI-H226 lung, 81.8%; in the assay with NCI-H322M lung, 80%; in the assay with HOP-62 NSCLC, 85.6%; in the assay with NCI-H460 lung it was 0.601% (active); with HOP-92 NSCLC, 39.7%. For the same molecule, the growth with NCI-H522 lung was 43.8%; in the assay on A549/ATCC NSCLC it was 41.2%; with 786-0 renal, 52.2%; with COLO 205 colon, -68% (active); with DU-145 prostate it was 61.7%; with K-562 leukemia it was -31.2% (active). For the same molecule, the growth in the assay on MALME-3M melanoma was 62.9%; in the assay with MDA-MB-231 breast it was 27.6%; with RXF 393 renal, 18.7%; in the assay on SF-268 CNS it was 52.2%; in the assay on SF-539 CNS, 67.5%; in the assay on UACC-257 melanoma it was 30%. Further, the growth in the assay on M14 melanoma was 0.817% (active).
